Columns and labels:
Assay in all cases: PBM binding z-score (relative to random genomic background probes); higher = stronger binding; sequences stand for … in GC…GCGATTGACAGCGTAGAATGAAGG
[1] = system: FXR:RXRa (NR concentration 270 nM, RXRa partner concentration 90 nM)
Outline: (§1)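 Antibodies against each partner of ligand-free nuclear receptor dimers (one per run) detected binding on custom Agilent 4×180K protein-binding microarrays after 1 h incubation. The double-stranded probes had 34-nt variable regions carrying direct-repeat seeds, single-nucleotide variants, half-site ablations and random human genomic background sequences. Binding z-scores, from regression-normalized fluorescence, use the random background probes as reference.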

[2] = system: LXRa:RXRa (NR concentration 270 nM, RXRa partner concentration 90 nM)
Outline: as §1

[3] = system: LXRa homodimer (NR concentration 270 nM)
Outline: as §1

[4] = system: LXRb:RXRa (NR concentration 270 nM, RXRa partner concentration 90 nM)
Outline: as §1

[5] = system: LXRb homodimer (NR concentration 270 nM)
Outline: as §1

[6] = system: PPARa:RXRa (NR concentration 270 nM, RXRa partner concentration 90 nM)
Outline: as §1

[7] = system: PPARg:RXRa (NR concentration 180 nM, RXRa partner concentration 90 nM)
Outline: as §1

[8] = system: PPARg:RXRa 270nM:90nM, anti-RXR (NR concentration 270 nM, RXRa partner concentration 90 nM)
Outline: as §1

[9] = system: PPARg:RXRa 30nM:10nM, anti-RXR (NR concentration 30 nM, RXRa partner concentration 10 nM)
Outline: as §1

[10] = system: PPARg:RXRa 90nM:30nM, anti-RXR (NR concentration 90 nM, RXRa partner concentration 30 nM)
Outline: as §1

[11] = system: PPARg:RXRa DBDmut IVT, anti-RXR (DBD mutation: RXRa K156A/R161A, NR concentration 270 nM, RXRa partner concentration 90 nM)
Outline: as §1

[12] = system: PPARg:RXRa IVT, anti-PPARg (NR concentration 270 nM, RXRa partner concentration 90 nM)
Outline: as §1

[13] = system: PPARg DBDmut:RXRa IVT, anti-PPARg (DBD mutation: PPARg1 K132A/R137A, NR concentration 270 nM, RXRa partner concentration 90 nM)
Outline: as §1

[14] = system: PPARg DBDmut IVT, anti-PPARg (DBD mutation: PPARg1 K132A/R137A, NR concentration 270 nM)
Outline: as §1

[15] = system: PPARg homodimer (NR concentration 180 nM)
Outline: as §1

[16] = system: PXR:RXRa (NR concentration 270 nM, RXRa partner concentration 90 nM)
Outline: as §1

[17] = system: PXR homodimer (NR concentration 270 nM)
Outline: as §1

[18] = system: RARa:RXR (NR concentration 270 nM, RXRa partner concentration 90 nM)
Outline: as §1

[19] = system: RARa homodimer (NR concentration 270 nM)
Outline: as §1

[20] = system: RARb:RXRa (NR concentration 270 nM, RXRa partner concentration 90 nM)
Outline: as §1

Row | Sequence | PBM binding z-score [1] | PBM binding z-score [2] | PBM binding z-score [3] | PBM binding z-score [4] | PBM binding z-score [5] | PBM binding z-score [6] | PBM binding z-score [7] | PBM binding z-score [8] | PBM binding z-score [9] | PBM binding z-score [10] | PBM binding z-score [11] | PBM binding z-score [12] | PBM binding z-score [13] | PBM binding z-score [14] | PBM binding z-score [15] | PBM binding z-score [16] | PBM binding z-score [17] | PBM binding z-score [18] | PBM binding z-score [19] | PBM binding z-score [20]
1 | TCATATAGGGAAAAGGTGAAAGTCGGTGTGGTAA | 1.4 | 1.47 | 0.577 | 1.64 | 0.109 | 4.56 | 7.27 | 7.61 | 6.66 | 8.2 | 3.91 | 3.56 | 0.616 | 0.751 | 1.68 | 1.21 | 0.873 | 2.17 | 1.17 | 1.9
2 | TGTCGAAGTTCAAAGGTAACGTAAGTATCCACAC | 4.25 | 4.02 | 1.18 | 3.18 | 0.108 | 4.72 | 4.47 | 5.23 | 2.95 | 4.34 | -0.721 | 2.09 | 0.265 | 0.298 | 1.53 | 4.12 | 1.65 | 4.17 | 0.485 | 3.61
3 | ATCGACAGGTCGTGAGGTGAGTATACAGAAAGGC | 1.05 | 1.19 | 0.0757 | 0.943 | 0.0816 | 2.14 | 1.15 | 0.86 | 0.126 | 0.461 | -0.42 | 0.86 | -0.374 | -0.491 | 0.776 | 0.904 | 0.267 | 1.86 | 0.537 | 1.88
4 | TGTACAGGGTCAAAGGCCAGAGTACGAATGTCGA | 7.25 | 4.91 | -0.0298 | 4.39 | 0.326 | 6.34 | 8.21 | 7.42 | 5.22 | 7.52 | 2.29 | 5.22 | 1.24 | 1.55 | 1.87 | 4.52 | -0.0944 | 6.38 | 0.38 | 4.42
5 | ATCTCTAGGTAAGACTCAGTTCAGTGCAGAACGC | 0.385 | 0.334 | 0.807 | 0.371 | 0.594 | 0.349 | 0.209 | 0.0288 | 0.281 | 0.195 | 1.92 | 1.08 | 0.985 | 1.26 | 1.53 | 1.14 | 1.56 | 0.346 | 1.16 | 0.33
6 | AATCGGAGGACAAAGGTCAGAGCTACGCCAGTGA | 4.21 | 4.44 | 1.79 | 3.53 | 0.469 | 5.18 | 8.17 | 7.23 | 6.45 | 7.59 | 0.506 | 4.15 | 0.0778 | -0.0229 | 2.97 | 3.75 | 0.501 | 4.48 | 0.693 | 4.54
7 | CGTCCAAGGTCATAGGAGGTCAGGGAAGACAGAT | 7.91 | 7.63 | 5.15 | 6.25 | 0.687 | 6.17 | 6.03 | 5.99 | 2.83 | 4.83 | 3.02 | 4.92 | 1.73 | 1.82 | 5.03 | 6.9 | 3.35 | 6.79 | 2.46 | 5.31
8 | CCTAGTTGGTCAGGAGGTCACCCACCGGATATGA | 3.56 | 3.31 | 1.59 | 3.13 | 0.503 | 4.04 | 2.76 | 3.87 | 1.01 | 2.98 | 0.575 | 3.28 | -0.921 | -0.185 | 3.43 | 4.07 | 1.23 | 4.11 | 1.53 | 3.61

Source: the supplement of paper PMC6555819
